For 36 molecules, Potency and activity change, negative = viability loss results are on record in PubChem BioAssay AID1345085 (National Center for Advancing Translational Sciences (NCATS), 2018).

SMILES strings stand for the structures. Inconclusive results are not listed. A number with no mark means an inactive call. Calls of active or inactive are those of the source. Calls come from the whole dose curve; as a rule, active = well fitted cell-killing curve with a large enough effect; inconclusive = small, poorly fitted or top-dose-only effect, or effect the other way; inactive = no such curve, though single readings can be large or run the other way.
% is set by controls: 0 for no effect and ±100 for the full control effect; potency is the fitted concentration of half-maximal effect.

The subject of this assay is HeLa. The assay is described as follows: Confirmatory qHTS for gynecologic anti-cancer compounds from libraries of approved drugs and bioactive compounds. Note: nearly all actives have a fitted effect of over 55% in size. The settings on record: gynecologic cancer cell panel viability, ATPlite luminescence, 48 h; series mostly up to 57.6 µM. In short, it runs like this:
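IC50 values derive from an ATPlite ATP-content luminescence assay following 48 h treatment at 37 C. Each compound ran as an 11-concentration, threefold series (57.5 uM to 0.977 nM); HEK 293T served as control line for selectivity index.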
Consider `Cc1ccc(C(=O)N(CCCN)C(c2oc3cc(Cl)ccc3c(=O)c2Cc2ccccc2)C(C)C)cc1` (stereo unspecified), for which the Potency was 0.0137 µM (active).

Turning to `CCCS(=O)c1ccc2nc(NC(=O)OC)[nH]c2c1` (stereo unspecified), the Potency was 24.3 µM (active). Still for that read-out and setting: to `c1nc2nc(Nc3ccc(N4CCOCC4)cc3)nc(NC3CCCCC3)c2[nH]1` belongs 1.88 µM (active); to `C[C@]12CCC(=O)C=C1CC[C@@H]1[C@@H]2[C@@H](O)C[C@@]2(C)[C@H]1CC[C@]2(O)C(=O)CO`, “inactive”. Still for that read-out and setting: for `Nc1ccc(C(=O)Nc2cccc(-c3nc(N4CCOCC4)c4oc5ncccc5c4n3)c2)cn1` the value was 7.69 µM (active); for `CC(=O)O[C@H]1C(=O)[C@@]2(C)[C@H]([C@H](OC(=O)c3ccccc3)[C@]3(O)C[C@H](OC(=O)[C@H](O)[C@@H](NC(=O)c4ccccc4)c4ccccc4)C(C)=C1C3(C)C)[C@]1(OC(C)=O)CO[C@@H]1C[C@@H]2O`, 0.0163 µM (active). As to `CCCCc1oc2ccc(NS(C)(=O)=O)cc2c1C(=O)c1ccc(OCCCN(CCCC)CCCC)cc1`, the Potency is 24.3 µM (active). Still for that read-out and setting: for `C=CC(=O)Nc1cccc(Oc2nc(Nc3ccc(N4CCN(C)CC4)cc3)ncc2Cl)c1` the value was 6.85 µM (active). With `COc1cccc2c1C(=O)c1c(O)c3c(c(O)c1C2=O)C[C@@](O)(C(=O)CO)C[C@@H]3O[C@H]1C[C@H](N)[C@H](O)[C@H](C)O1`, the Potency was 6.85 µM (active). Turning to `COCCOc1nc(-c2ccc(Cl)c(Cl)c2)n(-c2ccc(NC(=O)CCl)cc2)n1`, the Potency is 24.3 µM (active). For `Cc1cc(Nc2nc(N[C@@H](C)c3ccc(F)cc3)c(C#N)cc2F)n[nH]1`, the Potency is 1.09 µM (active).

As for `O=C1c2c(O)ccc(O)c2C(=O)c2c(NCCNCCO)ccc(NCCNCCO)c21`, the Potency is 2.43 µM (active).

Consider `Cc1nc(N)nc(N)c1-c1ccc(Cl)c(Cl)c1`, for which the Potency was 3.06 µM (active). Consider `Cc1cnc(Nc2ccc(CN3CCOCC3)cc2)nc1Nc1cccc(S(=O)(=O)NC(C)(C)C)c1`, for which the Potency is 2.17 µM (active). In the case of `CC[C@H](Nc1ncnc2nc[nH]c12)c1nc2cccc(F)c2c(=O)n1-c1ccccc1`, the activity change, negative = viability loss was 0.732% [at 10.7 µM]. On to `O=C1N(c2ccccc2)c2ccccc2C1(Cc1ccncc1)Cc1ccncc1`, for which the Potency entry was “inactive”. On the same count and under the same terms, for `CNC(=O)c1ccccc1Sc1ccc2c(/C=C/c3ccccn3)n[nH]c2c1` the value was 3.06 µM (active). On to `CCC1C(=O)N(C)c2cnc(Nc3ccc(C(=O)NC4CCC(N5CCN(CC6CC6)CC5)CC4)cc3OC)nc2N1C(C)C` (stereo unspecified), for which the Potency was 0.0385 µM (active). Same read-out and setting: to `Cc1cc(Nc2nc(N[C@@H](C)c3ncc(F)cn3)ncc2Cl)n[nH]1` belongs 0.968 µM (active); to `COc1cc(N2CCC(N)CC2)ccc1Nc1ncc(Cl)c(-c2c[nH]c3ccccc23)n1`, 0.544 µM (active); to `COc1cc(N2CCC(N3CCN(C)CC3)CC2)ccc1Nc1ncnc(Nc2ccccc2S(=O)(=O)C(C)C)n1`, 8.63 µM (active). With `COc1cc2c(Nc3ccc(NC(=O)c4ccccc4)cc3)ncnc2cc1OCCCN1CCOCC1`, the Potency is 21.7 µM (active). For the molecule `COC(C(=O)N1Cc2[nH]nc(NC(=O)c3ccc(N4CCN(C)CC4)cc3)c2C1)c1ccccc1` (stereo unspecified), the Potency was 0.243 µM (active).

Turning to `CC[C@]1(O)C[C@@H]2CN(CCc3c([nH]c4ccccc34)[C@@](C(=O)OC)(c3cc4c(cc3OC)N(C)[C@H]3[C@@](O)(C(=O)OC)[C@H](OC(C)=O)[C@]5(CC)C=CCN6CC[C@]43[C@@H]65)C2)C1`, the Potency is 0.122 µM (active). On the same count and under the same terms, for `COc1cc(Nc2ncc(F)c(Nc3ccc4c(n3)N(COP(=O)(O)O)C(=O)C(C)(C)O4)n2)cc(OC)c1OC` the value was 1.72 µM (active).

As to `CN[C@@H](C)C(=O)N[C@H]1CN(C(=O)CC(C)C)CC[C@H]2CC[C@@H](C(=O)NC(c3ccccc3)c3ccccc3)N2C1=O`, the Potency result is “inactive”. On to `NC(=O)Nc1cc(-c2cccc(F)c2)sc1C(=O)NC1CCCNC1` (stereo unspecified), for which the Potency is 1.22 µM (active). Regarding `COc1cc2nccc(Oc3ccc(NC(=O)Nc4cc(C)on4)c(Cl)c3)c2cc1OC`, the Potency is 15.3 µM (active).

`Nc1cccc(-c2cc3c(Oc4cccc(O)c4)ncnc3[nH]2)c1`: the Potency was 9.68 µM (active). `CC(C)C[C@H](NC(=O)[C@@H](NC(=O)c1cccc(-c2ccccc2)n1)[C@@H](C)O)B(O)O`: the Potency was 24.3 µM (active).

With `Cc1nc(Nc2n[nH]c3c2CN(C(=O)NC(CN(C)C)c2ccccc2)C3(C)C)c2sccc2n1` (stereo unspecified), the Potency is 3.06 µM (active). With `Nc1nccc(Oc2ccc(NC(=O)c3c[nH]cc(-c4ccc(F)cc4)c3=O)cc2F)c1Cl`, the Potency was 6.85 µM (active).

Regarding `Cc1cc(Nc2cc(N3CCN(C)CC3)nc(/C=C/c3ccccc3)n2)n[nH]1`, the Potency was 1.72 µM (active).

On to `NC(=O)c1cnc(-c2ccc(C3(N)CCC3)cc2)c(-c2ccccc2)c1`, for which the Potency was 30.6 µM (active). Still for that read-out and setting: to `Cc1nc(N)ncc1-c1nc(N2CCOCC2)c2sc(C(C)(C)O)cc2n1` belongs 1.72 µM (active). As for `COc1cc(N2CCC(N(C)C)CC2)ccc1Nc1ncc(Cl)c(Nc2ccccc2P(C)(C)=O)n1`, the Potency was 1.37 µM (active).
